In PubChem BioAssay (NCI) one finds growth inhibition data, which are given here for 39 molecules.

A short description of assay [1]: NCI Yeast Anticancer Drug Screen. Data for the rad50 strain (AID 155).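 Note: 0% = growth of vehicle-only cultures of the same strain.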 To be noted: S. cerevisiae rad50 strain growth inhibition; at 50.0 µM; hits give high values. The gist of the method: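 Cells are treated with compound, grown, and their growth is then scored against vehicle-only cultures of the same repair-deficient yeast strain.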
The nature of assay [2]: NCI Yeast Anticancer Drug Screen. Data for the mec2-1 strain (AID 157). To be noted: S. cerevisiae mec2-1 strain, at 50.0 µM, hits give high values. In outline: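 Each compound was tested on mec2-1 yeast, a strain altered in DNA damage repair or cell cycle control. Growth inhibition is reported relative to vehicle.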
Assay [3] in a line: NCI Yeast Anticancer Drug Screen. Data for the sgs1 mgt1 strain (AID 161).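 Note: 0% = growth of cultures given vehicle only.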 To be noted: S. cerevisiae sgs1 mgt1 strain, at 50.0 µM, hits give high values. The gist of the method:
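Test agents were incubated with a DNA-repair-mutant yeast strain. Growth was then read and compared against vehicle-treated controls.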

Assay [4] is described as follows: NCI Yeast Anticancer Drug Screen. Data for the cln2 rad14 strain (AID 165).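 Note: 0% = growth equal to vehicle treated cultures.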 The following applies: S. cerevisiae cln2 rad14 strain, at 50.0 µM, hits give high values. The gist of the method: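 Test compounds were added to cln2 rad14 yeast cultures; inhibition of growth was then determined by comparison with vehicle treatment.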
Assay [5] can be described thus: NCI Yeast Anticancer Drug Screen. Data for the bub3 strain (AID 167). To be noted: S. cerevisiae bub3 mutant strain, at 50.0 µM, hits give high values. The gist of the method: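 Part of a panel of yeast mutants defective in DNA damage repair or cell cycle regulation. Each strain is grown with compound, and inhibition is calculated relative to solvent-treated cultures.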

A short description of assay [6]: NCI Yeast Anticancer Drug Screen. Data for the mlh1 rad18 strain (AID 175). To be noted: S. cerevisiae mlh1 rad18 strain growth inhibition; at 50.0 µM; hits give high values. The gist of the method: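 Inhibition values reflect reduced growth of mutant yeast versus vehicle-treated controls following compound exposure; the mutations affect DNA damage repair.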

Compounds without any hit were thinned out: in the full panel of roughly 79,000, 15% have a hit. Values without a mark were called inactive. The source made the active and inactive calls. Cut-off read from the data, not from the text of the source: active = growth inhibition above about 70%; inactive = the rest. Where a SMILES comes first, the peptide text is derived from it. The star is where a group is joined. Cbz = O=C(OCc1ccccc1)*

As for `CC(C)C1=CC(=Nc2ccc(N(C)C)cc2)C=CC1=O`, the growth inhibition in assay [1] was -1.35%; in assay [2] it was 6.4%; in assay [3], 9.5%; in assay [4] it was -29.2%; in assay [5], 18%; in assay [6], -13.1%.

In the case of `COc1ccc(-n2cc[n+](C)c2/C=N\O)cc1`, the growth inhibition was -3.1% in assay [1]; 0.95% in assay [2]; 3.2% in assay [3]; -43.3% in assay [4]; -31.8% in assay [5]; -13.6% in assay [6].

As for `COc1ccc(/C=C\c2cc(OC)c(OC)c(OC)c2)cc1OCC(=O)O`, the growth inhibition was -5.95% in assay [1]; -1.75% in assay [2]; 13% in assay [3]; 8.65% in assay [4]; -10.4% in assay [5]; -52.5% in assay [6].

As for `CCN(CC)c1nc(C(N)=O)c([N+](=O)[O-])c(N(CC)CC)n1`, the growth inhibition in assay [1] was -9.7%; in assay [2], -3.4%; in assay [3] it was 14.1%; in assay [4], -14.2%; in assay [5], -17.9%; in assay [6] it was -0.5%.

As for `O=C(NCCN1CCOCC1)c1ccc(I)cc1`, the growth inhibition is 31.8% in assay [1]; 28.9% in assay [2]; 45% in assay [3]; 38.4% in assay [4]; 32.1% in assay [5]; 43.3% in assay [6].

Regarding `CCOC(=O)c1cc2c([N+](=O)[O-])cccc2[nH]1`, the growth inhibition was 18.4% in assay [1]; -5.9% in assay [2]; -2.2% in assay [3]; -35.5% in assay [4]; 6.45% in assay [5]; 13.7% in assay [6].

As to `CC1=CCS(=O)(=O)C1`, the growth inhibition in assay [1] is 22.4%; in assay [2], 1.55%; in assay [3] it was 12.2%; in assay [4], 10.3%; in assay [5], -4.1%; in assay [6], 29%.

`CNCC(=O)NC(CO)C(=O)NC(CO)C(=O)NC1C(C(N)=O)OC(n2ccc(N)nc2=O)C(O)C1O` (centres undefined): the growth inhibition is 13.3% in assay [1]; 10.3% in assay [2]; 8.75% in assay [3]; 38.5% in assay [4]; 23.9% in assay [5]; 24.3% in assay [6].

Consider `Cc1ccccc1NC(=O)NNc1ccccc1`, for which the growth inhibition in assay [1] was 17%; in assay [2], -0.65%; in assay [3] it was 7.35%; in assay [4], 10.7%; in assay [5], -2.9%; in assay [6] it was 3.85%.

Turning to `Cc1n(C)c(C(O)c2ccccc2)c(Br)[n+]1C` (centres undefined), the growth inhibition in assay [1] was 9.3%; in assay [2], 1.4%; in assay [3], 8.25%; in assay [4] it was -12.1%; in assay [5], 77.7% (active); in assay [6] it was 12.6%.

On to `Cc1ccccc1N=C(N)NC#N`, for which the growth inhibition in assay [1] is -14%; in assay [2] it was -31.9%; in assay [3] it was -15.1%; in assay [4] it was -4.65%; in assay [5], -13.2%; in assay [6], -49.7%.

`Cc1ccc(NC(=O)/C=C/c2ccccc2)cc1`: the growth inhibition in assay [1] was -2.85%; in assay [2], -8.1%; in assay [3] it was -3.15%; in assay [4], -3.95%; in assay [5] it was 10.2%; in assay [6], 10.9%.

As to `O=C(O)CCCCl`, the growth inhibition in assay [1] was 12.3%; in assay [2], -7.8%; in assay [3], 16.2%; in assay [4], 13.7%; in assay [5], 12.7%; in assay [6] it was 26%.

On to `CC(=O)Nc1ccccc1Sc1ccccc1`, for which the growth inhibition in assay [1] is -6.5%; in assay [2], -17.1%; in assay [3] it was 4.35%; in assay [4], 15.1%; in assay [5], 4.6%; in assay [6], -20.9%.

With `O=Cc1cccc(/C=N/Nc2nnc(N/N=C/c3cccc(C=O)c3)c3ccccc23)c1`, the growth inhibition was 30.6% in assay [1]; 26.5% in assay [2]; 35.5% in assay [3]; 33.1% in assay [4]; -3.2% in assay [5]; 17.1% in assay [6].

Turning to `O=C(O)c1ccc(F)cc1F`, the growth inhibition is 6.25% in assay [1]; -15.9% in assay [2]; 11.3% in assay [3]; -32.7% in assay [4]; -3.75% in assay [5]; 2.85% in assay [6].

`COc1c(C)cc2c(C(C)C)c(O)c(O)c(C=O)c2c1O`: the growth inhibition was 86.1% (active) in assay [1]; 88.2% (active) in assay [2]; 80.5% (active) in assay [3]; 79% (active) in assay [4]; 80.8% (active) in assay [5]; 76.3% (active) in assay [6].

As to `O=C(O)c1[nH]c2c(=O)[nH]c(=O)[nH]c2c1Br`, the growth inhibition in assay [1] was 5.25%; in assay [2], -2.8%; in assay [3] it was -15.9%; in assay [4], -4.35%; in assay [5], 2.15%; in assay [6], 15%.

Consider `CC(C)C(C)(C(N)=O)C(C)C`, for which the growth inhibition in assay [1] was 14.3%; in assay [2] it was 17.4%; in assay [3], 10.2%; in assay [4], 17.9%; in assay [5], -1.25%; in assay [6], -1.4%.

Turning to `O=C(O)c1onc2ccccc12`, the growth inhibition in assay [1] was -17.9%; in assay [2], -15.1%; in assay [3], -35.2%; in assay [4], -7.7%; in assay [5] it was -5.15%; in assay [6], -29.8%.

In the case of `CCC(=O)Nc1cc([N+](=O)[O-])cc([N+](=O)[O-])c1`, the growth inhibition in assay [1] was 8.1%; in assay [2], -7.3%; in assay [3], -13.3%; in assay [4], -32.5%; in assay [5] it was -36.9%; in assay [6] it was -23.6%.

Regarding `COC(=O)CC1C(OC)OC23CCC1C2(C)CCC1C3CCC2CC(OC3CCCCO3)CCC21C` (centres undefined), the growth inhibition in assay [1] is 19.1%; in assay [2], 1.15%; in assay [3] it was 9.55%; in assay [4] it was 12.6%; in assay [5], 3.2%; in assay [6], 18.3%.

`Cc1c(C)c(CO)c(C)c(C)c1CO`: the growth inhibition was -15.8% in assay [1]; -19.4% in assay [2]; 15.8% in assay [3]; 4.9% in assay [4]; 12.1% in assay [5]; -2.1% in assay [6].

With `C=C1CCCC(C)(C)C1CC/C(C)=C/CC/C(C)=C/CO` (centres undefined), the growth inhibition was -0.75% in assay [1]; -1.45% in assay [2]; 12.7% in assay [3]; 8.4% in assay [4]; 8.75% in assay [5]; 12.1% in assay [6].

With `CCOC(=O)NCC(C)(C)N(C(=O)OCC)c1ccccc1`, the growth inhibition was -24.1% in assay [1]; -42.1% in assay [2]; -15.7% in assay [3]; -9.95% in assay [4]; -37.8% in assay [5]; -7.7% in assay [6].

As for `COC(=O)[C@H]1N[C@@H](C(=O)OC)C23CCC[C@H]2CC[C@]1(C(OC)OC)C3`, the growth inhibition was -3.5% in assay [1]; 2.25% in assay [2]; 14.4% in assay [3]; -3.8% in assay [4]; -0.65% in assay [5]; -16.1% in assay [6].

`CC1CCC2(C)OC1OC2CN` (centres undefined): the growth inhibition in assay [1] is 1.15%; in assay [2], 2.85%; in assay [3], -2.2%; in assay [4], -0.55%; in assay [5], 0.3%; in assay [6], -4.65%.

On to `O=C(C(=O)c1cc(-c2ccccc2)nc2ccc3ccccc3c12)c1ccccc1`, for which the growth inhibition in assay [1] was -24.3%; in assay [2], -5.65%; in assay [3] it was -1.05%; in assay [4], 13.9%; in assay [5], 30.1%; in assay [6] it was 14.3%.

Take `COc1ccc2c(c1O)-c1c(OC)c(OC)cc3c1[C@H](C2)[N+](C)(C)CC3`: the growth inhibition in assay [1] was -9%; in assay [2], -12.2%; in assay [3], 11.2%; in assay [4] it was 1.65%; in assay [5], -1.1%; in assay [6], -53.4%.

For the molecule `CCN(CC)c1ccc(N=Nc2ccc(C)cc2)cc1`, the growth inhibition is -6.7% in assay [1]; -22.5% in assay [2]; -12.5% in assay [3]; -0.4% in assay [4]; -15.8% in assay [5]; 12.1% in assay [6].

For `COc1ccc(C(C)(C)C#N)cc1`, the growth inhibition in assay [1] was -20.7%; in assay [2], 13.6%; in assay [3] it was -5.95%; in assay [4], -12.8%; in assay [5], -10.6%; in assay [6] it was 31.6%.

As for `O=C(O)c1ccccc1C(=O)Cc1ccccc1`, the growth inhibition in assay [1] was -14.7%; in assay [2], -19%; in assay [3], -6.7%; in assay [4], -16%; in assay [5], -29.6%; in assay [6] it was -9.6%.

Turning to `CCN(CC)c1ccc(S(=O)(=O)NC(=O)OC)cc1`, the growth inhibition is 3.55% in assay [1]; -2% in assay [2]; -0.65% in assay [3]; 3.45% in assay [4]; -1.25% in assay [5]; -5.5% in assay [6].

As to `CC(O)(C1CC1)C(C(=O)O)c1ccccc1` (centres undefined), the growth inhibition is -15.4% in assay [1]; -6.85% in assay [2]; 1.9% in assay [3]; -26.7% in assay [4]; 1.55% in assay [5]; 10.6% in assay [6].

`CC(=O)NCCSSCCCCS(=O)O`: the growth inhibition in assay [1] was -19.1%; in assay [2] it was -20.1%; in assay [3], 7.85%; in assay [4], 11.3%; in assay [5] it was 6.05%; in assay [6] it was -5.35%.

`O=C(O)/C=C/SCc1ccccc1`: the growth inhibition in assay [1] was 10.2%; in assay [2], -13.2%; in assay [3], 0.8%; in assay [4], -4.3%; in assay [5] it was 1.4%; in assay [6], -3.05%.

For the molecule `O=c1sc2ccccc2n1CCN(CCn1c(=O)sc2ccccc21)c1ccccc1`, the growth inhibition in assay [1] is 39.7%; in assay [2], -7.75%; in assay [3], 13.6%; in assay [4] it was -45.5%; in assay [5] it was 1.65%; in assay [6] it was 14.2%.

As to `CC(O)C1CCCCN1` (centres undefined), the growth inhibition in assay [1] was 2.6%; in assay [2], -1.1%; in assay [3], -8.85%; in assay [4], 10.4%; in assay [5], 14.2%; in assay [6], -0.9%.

Regarding `CC(NC(=O)OCc1ccccc1)C(=O)NC(CO)C(N)=O` (stereo not drawn) (Cbz-Ala-Ser-NH2; configuration not given here), the growth inhibition in assay [1] is 6.15%; in assay [2], -6.5%; in assay [3], -0.25%; in assay [4] it was 19.2%; in assay [5], 5.95%; in assay [6], 8.1%.
